Experimental data as given in PubChem BioAssay AID651548 (Broad Institute, 2012).
The whole screen tested about 57,000 compounds, of which about 200 (0.35%) were called active. The sample holds actives, similar compounds and a random draw of the others, so the mix is not that of the screen.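 Rule for the calls: active = mean inhibition of replicates at least 50% and every single replicate also reaching 50%; inconclusive = mean inhibition at least 50% but some replicate falls below 50%; inactive = mean inhibition under 50%.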

molecular target: Histone-lysine N-methyltransferase EZH2 (Homo sapiens) (UniProt Q15910); test: inhibition of PRC2 H3K27 methylation – biochemical, DELFIA time-resolved fluorescence, single point, primary screen (AID 651548); details: DELFIA TRF, 1 h, at 12.5 µM, hits give high values;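 note: dimethyl H3K27 on biotinylated H3 21-44 peptide detected by antibody; plate controls were median neutral control wells for no effect and median positive control wells for full effect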
Sequence (Q15910 whole entry, looked up): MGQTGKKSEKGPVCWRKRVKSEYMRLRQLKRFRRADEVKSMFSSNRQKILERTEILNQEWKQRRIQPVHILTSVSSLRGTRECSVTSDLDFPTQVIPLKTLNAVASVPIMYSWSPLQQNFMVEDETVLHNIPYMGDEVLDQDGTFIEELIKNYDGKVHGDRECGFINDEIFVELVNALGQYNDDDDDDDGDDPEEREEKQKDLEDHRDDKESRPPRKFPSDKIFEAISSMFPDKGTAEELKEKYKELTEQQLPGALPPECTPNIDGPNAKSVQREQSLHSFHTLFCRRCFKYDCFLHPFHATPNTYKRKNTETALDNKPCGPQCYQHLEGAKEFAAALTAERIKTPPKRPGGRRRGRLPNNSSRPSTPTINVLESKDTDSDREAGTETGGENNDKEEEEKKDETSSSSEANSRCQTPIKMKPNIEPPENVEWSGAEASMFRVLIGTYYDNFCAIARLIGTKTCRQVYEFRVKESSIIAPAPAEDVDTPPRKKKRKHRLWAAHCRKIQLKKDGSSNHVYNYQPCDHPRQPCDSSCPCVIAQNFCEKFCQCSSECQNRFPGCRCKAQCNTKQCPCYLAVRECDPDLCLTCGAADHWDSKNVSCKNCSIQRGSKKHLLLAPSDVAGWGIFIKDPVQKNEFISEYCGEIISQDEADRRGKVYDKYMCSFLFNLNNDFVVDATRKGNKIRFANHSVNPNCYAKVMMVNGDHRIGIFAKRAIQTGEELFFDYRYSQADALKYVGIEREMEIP

inhibition, inactive:
COc1ccc(NC(=O)N[C@H]2CC[C@@H](CCNS(=O)(=O)c3cccc(Cl)c3)O[C@H]2CO)cc1 -37.3%
C[C@@H](NC(=O)C[C@@H]1CC[C@H](NC(=O)Cc2ccccn2)[C@H](CO)O1)c1ccccc1 5.38%
O=C(N[C@H]1CC[C@H](CCNS(=O)(=O)c2ccc(F)cc2)O[C@H]1CO)C1CCCC1 -3.3%
CNC[C@H]1OCCCC[C@H](C)Oc2ccc(NS(C)(=O)=O)cc2C(=O)N([C@@H](C)CO)C[C@H]1C 5.37%
O=C(C[C@@H]1C[C@@H]2c3cc(NC(=O)c4ccc5c(c4)OCO5)ccc3O[C@@H]2[C@H](CO)O1)NCC1CC1 6.48%
O=C(C[C@H]1C[C@H]2c3cc(NC(=O)CC4CC4)ccc3O[C@H]2[C@H](CO)O1)NCc1ccccc1 -28.9%
CO[C@H]1CN(C)C(=O)c2ccc(NS(C)(=O)=O)cc2OC[C@@H](C)N(Cc2ccccc2)C[C@H]1C 27.6%
CO[C@@H]1CN(C)C(=O)c2cc(NC(=O)c3ccccc3F)ccc2OC[C@H](C)N(C(C)=O)C[C@@H]1C -5.74%
C[C@H](O)C#Cc1ccc2c(c1)O[C@H](CN(C)C(=O)C1CC1)[C@@H](C)CN([C@H](C)CO)S2(=O)=O 7.79%
C[C@@H]1CN([C@@H](C)CO)S(=O)(=O)c2ccc(-c3ccc(F)cc3)cc2O[C@H]1CN(C)C(=O)c1ccccc1F -11%
COc1ccccc1NC(=O)N[C@H]1CC[C@H](CCNS(=O)(=O)c2ccc(Cl)cc2)O[C@H]1CO 47.2%
CN(C)Cc1cn(CC[C@H]2CC[C@H](NC(=O)Nc3ccccc3F)[C@@H](CO)O2)nn1 24.4%
CO[C@@H]1CN(C)C(=O)c2cc(NC(=O)C3CC3)ccc2OC[C@H](C)N(C(=O)c2ccccc2F)C[C@H]1C 3.97%
O=C(C[C@@H]1C[C@H]2c3cc(NC(=O)CC4CC4)ccc3O[C@H]2[C@@H](CO)O1)NCc1ccc2c(c1)OCO2 -6.28%
CCCN(C)C[C@H]1OCCCC[C@@H](C)Oc2ccc(NC(=O)Nc3ccc(F)cc3)cc2C(=O)N([C@@H](C)CO)C[C@H]1C 18.6%
C[C@H](NC(=O)C[C@H]1C=C[C@@H](NC(=O)C2CCOCC2)[C@@H](CO)O1)c1ccccc1 3.06%
O=C(CCCCCC(=O)Nc1ccccc1O)N/N=C/c1ccc(I)cc1 14.9%
C[C@H]1CN([C@@H](C)CO)C(=O)c2cccc(NC(=O)Nc3ccccc3)c2O[C@H]1CN(C)Cc1ccc(C(F)(F)F)cc1 -14.8%
O=C(C[C@@H]1C[C@@H]2c3cc(NC(=O)Nc4ccc(F)cc4)ccc3O[C@@H]2[C@H](CO)O1)NCC(F)(F)F -13.1%
CCC(=O)Nc1ccc2c(c1)OC[C@H](C)N(CC1CCCCC1)C[C@@H](C)[C@H](OC)CN(C)C2=O -10.4%
CCC(=O)N(C)C[C@H]1Oc2cc(C#CC3CC3)ccc2S(=O)(=O)N([C@H](C)CO)C[C@H]1C -6.49%
CO[C@H]1CN(C)C(=O)c2ccc(NS(=O)(=O)c3cn(C)cn3)cc2OC[C@@H](C)N(C)C[C@@H]1C -2.12%
CCC(=O)N1C[C@H](C)[C@H](OC)CN(C)C(=O)c2ccc(NC(=O)c3cnccn3)cc2OC[C@@H]1C 10.3%
